Source: PubChem (Broad Institute)
Only a selection was taken, and hits are over-represented in it overall.
Tgondii IFNg = inhibitors of Toxoplasma gondii growth with IFN-gamma; Toxoplasma gondii growth in IFN-gamma-treated host cells; active compounds read low; activity change, negative = inhibition, % (no concentration beside the values); 69,000 compounds, 3.8% hits; AID 1259416; in the data active means activity change below about -70%, passing the limit was not always enough;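 further: host cells are HeLa cells infected with Toxoplasma gondii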
* = called active by the depositor; i = inactive.

SMILES	Tgondii IFNg
O=C1CCC(=O)N1CCS(=O)(=O)NCc1ccccc1-n1ccnc1	-9.4
CCC(C)[C@H]1O[C@]2(C=C[C@@H]1C)C[C@@H]1C[C@@H](C/C=C(\C)[C@@H](OC3C[C@H](OC)C(O[C@H]4C[C@H](OC)[C@@H](NC(C)=O)[C@H](C)O4)[C@H](C)O3)[C@@H](C)/C=C/C=C3\CO[C@@H]4[C@H](O)C(C)=C[C@@H](C(=O)O1)[C@]34O)O2 (stereo not given in full)	13.3
CS(=O)(=O)c1ccc(-c2cnc(N)c(C(=O)Nc3ccccc3)n2)cc1	-86.1*
CCOCC1CN(C(=O)Cc2ccsc2)Cc2nccn2C1 (stereo not given)	3.8
Cc1cc(C)c(S(=O)(=O)N2CCC(C(=O)NCCc3csc(-c4ccccc4)n3)CC2)c(C)c1	-50.7
Cn1cncc1CN1CC[C@@H]2OCCN(S(C)(=O)=O)[C@@H]2C1	-7.3
COc1ccc(-c2cc(N)n(C)n2)cc1	110.5
CN1CCN(c2ncnc3ccc(-c4cccc5[nH]ccc45)cc23)CC1	-76.0*
CC(C)c1cc(C(C)C)c(S(=O)(=O)Nc2ccc(O)cc2)c(C(C)C)c1	-74.9*
Nc1ccc(OCCN2CCCCCC2)cc1	9.8
O=C(O)C1(Cc2cc(-c3ccccc3)no2)CCOCC1	38.9
O=C(Cn1ncc2c(N3CCCC3)ncnc21)Nc1ccc(Oc2ccccc2)cc1	-59.6
O=C(O)c1cccnc1CN(Cc1ccc2c(c1)OCO2)C1CC1	22.7
CC(c1nccs1)N(C)S(=O)(=O)NCc1ccccc1 (stereo not given)	-7.5
CCC(C)Nc1ncnc2cc(OC)c(OC)cc12 (stereo not given)	-0.7
Cc1ccsc1[C@@H]1CCN(Cc2ncc[nH]2)C[C@H]1O	-0.1
Cc1cc(Nc2ccccn2)cc(C2CCCN(C(=O)c3n[nH]c4c3CCCCCC4)C2)n1 (stereo not given)	-85.6*
Cc1ccc(C)c(N2CCN(C(=O)c3ccc(-n4nc(C(F)(F)F)c5c4CCCC5)cc3)CC2)c1	0.8
CCCc1nc(NCc2cnc(C)cn2)c2cnn(C)c2n1	11.4
CC1CCN(c2ncnc3c2cnn3CC(=O)NCc2cccnc2)CC1	167.0
Cc1cccc(-c2ccc(C3[C@@H]4CN(C(=O)c5ccncc5)C[C@H]3N4)cc2)c1 (stereo not given in full)	-7.2
CCN(CCOc1ccccc1C)C(=O)c1ccc2c(c1)OCCO2	140.5
CCCCC(=O)Nc1ccnn1CC1=CCCN(C)C1	-1.2
O=C(NCc1nc(Cc2cccs2)no1)c1cccc2ccnn12	-52.8
COc1ccc(CN2CCC3(CC(C(=O)NCC(C)C)=NO3)C2)cc1 (stereo not given)	4.5
SMILES	Tgondii IFNg
Cc1ccc(-c2ccccc2NC(=O)C2CC2)cc1F	0.8
c1ccc2c(-c3cc(NC4CCNCC4)nc4[nH]ccc34)n[nH]c2c1	-75.1*
NCCNC(=O)CCc1n[nH]c(=O)c2ccccc12	6.8
CCc1ccc(NC(=O)N2CCC3(CC2)c2cccn2-c2ccc(C)cc2N3CC)cc1	-47.3
COC(=O)[C@@H]1C[C@@H](NC(=O)CN2CCCCCCC2)CN1C	-2.0
COc1ccc(-c2nc(CN3CCCC3c3ccccn3)c(C)o2)cc1 (stereo not given)	7.3
O=C(N/N=C/c1ccccc1O)c1ccccc1O	-83.4*
C=CCN1C(=O)CCC12CCC(NC(=O)c1ccncc1)CC2 (stereo not given)	-49.8
Fc1ccccc1CSc1nc(Nc2ccc3c(c2)OCO3)c2ccccc2n1	-45.0
COc1ccccc1CNC(=O)c1nc(-c2ccc(C)cc2)n2c1CCCCC2	-115.2*
Cc1ccsc1[C@@H]1CCN(C(=O)c2cccc(=O)[nH]2)C[C@H]1O	1.3
CC1=C(C(=O)Nc2ccc(C)cc2)C2(CCN(S(C)(=O)=O)CC2)OC1=O	42.8
COc1ccccc1NC(=O)c1cccc(-c2cc3ccccc3oc2=O)c1	26.3
CC(C)c1nc(Cn2ccnc2-c2ccncc2)no1	1.7
Cc1cccc(N2C(=O)CC(Sc3nnc(C)s3)C2=O)c1 (stereo not given)	-4.8
COCC1CCC2(CCN(C(=O)C3CC=CC3)CC2)N1C (stereo not given)	-2.6
CCN(Cc1noc(C2CCC2)n1)C(=O)c1cnc2ccnn2c1C	-6.5
C=CCO[C@@H]1C[C@H]2CN(S(=O)(=O)c3cccs3)CCN2C1	-25.9
CN1CCCC2(CCN(C(=O)c3cnc(Nc4ccccc4)nc3)C2)C1=O (stereo not given)	56.8
O=C(CN1C(=O)CCc2cc(Br)ccc21)N1CCN(c2ccccc2)CC1	-42.6
O=C(c1ccc2c(c1)OCO2)N1CCc2c([nH]c3ccccc23)C1c1ccccc1 (stereo not given)	-97.9*
COc1ccccc1-c1cc(C(=O)Nc2cccc(CCc3ccncc3)c2)[nH]n1	-91.8*
CCN1c2ccccc2C(=O)NC12CCN(C(=O)Nc1ccccc1OC)CC2	14.3
CC(=O)Nc1ccc(OC(=O)c2ccccc2O)cc1	8.3
O=C(c1ccc2c(c1)CCC(=O)N2Cc1ccccc1)N1CCN(c2ccc(F)cc2)CC1	-107.6*
SMILES	Tgondii IFNg
CC(C)CNC(=O)N1CC2CC(C(=O)NCC3CC3)C(C1)O2 (stereo not given)	-3.9
Cc1ccc(C(=O)Nc2ccc(C3NC(=O)c4ccc(C)nc4N3C)cc2)cn1 (stereo not given)	-2.3
COc1ccccc1CC(=O)Nc1ccc(-c2nc(Cn3cc(C)cn3)c(C)o2)cc1	-94.7*
COc1ccc(S(=O)(=O)N2CCC3(CC2)Nc2cc(C)ccc2-n2cccc23)cc1Cl	13.2
CCc1ccc(CNC(=O)Cn2ncc3c(N4CCOCC4)ncnc32)cc1	278.6
COc1cc(-c2ccc(OC)c(Cl)c2)nc(N)n1	136.6
COCCN1C(=O)CCc2cc(NS(=O)(=O)c3ccccc3)ccc21	-27.2
CCOc1ncccc1-c1cncnc1	-2.6
Cc1c(F)cccc1NC(=O)Cn1ncc2c(N3CCC(C)CC3)ncnc21	-5.8
COc1cccc([C@@H]2CCCN(Cc3cc4n(n3)CCCNC4)C2)c1	-25.7
CCCCc1ncc(CN2CCN(S(=O)(=O)c3ccccc3)CC2)[nH]1	10.3
CCOc1cc(C(=O)NCCc2csc(-c3cccc(F)c3)n2)cc(OCC)c1OCC	38.7
CC1c2snnc2-c2cc(Cl)ccc2S1(=O)=O (stereo not given)	-102.5*
COc1ccc(OC)c(NC(=O)N2CCc3nc(-c4ccccc4)sc3C2)c1	12.7
CC(C)(C)c1ccc(C23OC(=O)C4(CCCC4)C2OC(=O)C32CCCC2)cc1 (stereo not given)	-73.5*
CCN1CCn2c(-c3cnn(C)c3)cnc2C12CCN(S(=O)(=O)C1CC1)CC2	1.6
O=C(c1cc2cccnc2n(Cc2ccccc2F)c1=O)N(Cc1ccccc1)Cc1ccccc1	8.2
Cc1cc(C(F)(F)F)nn1CC(=O)N1CCCC1c1ccc(F)cc1 (stereo not given)	-77.9*
CCOc1ccc(C(=O)C(C)=O)c(OCC)c1	34.5
CCc1ccccc1NC(=O)c1c(O)c2ccccc2[nH]c1=O	44.0
CC(NC(=O)Cn1ncc2c(N3CCCCCC3)ncnc21)c1ccccc1 (stereo not given)	82.3
